Test results published in PubChem BioAssay (NCATS).
Inconclusive results are not listed. Active and inactive are the calls of the source. The call rests on the fitted dose curve; in most records, active means well fitted inhibition curve with a large enough effect; inconclusive means small, poorly fitted or top-dose-only effect; inactive means flat fitted curve, though single readings scatter.

What follows are compounds tested against Calcium and integrin-binding protein 1 (Homo sapiens) (UniProt Q99828) (assay: Primary qHTS for Identification of Calcium Integrin Binding Protein 1 (CIB1) Competitor (AID 1508620; further: top concentration of the series differs between compounds)). Settings: CIB1-GST / FITC-alphaIIb peptide fluorescence polarization; series mostly up to 114 µM; activity change, negative = inhibition: at the top concentration.
Calcium and integrin-binding protein 1 (Homo sapiens), sequence (Q99828 whole entry, looked up): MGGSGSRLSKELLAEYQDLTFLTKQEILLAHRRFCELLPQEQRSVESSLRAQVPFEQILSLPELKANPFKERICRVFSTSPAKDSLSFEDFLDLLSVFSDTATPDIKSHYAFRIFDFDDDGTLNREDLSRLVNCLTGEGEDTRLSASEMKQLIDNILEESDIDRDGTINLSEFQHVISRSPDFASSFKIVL
Method in brief: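 Fluorescence polarization competition: GST-tagged CIB1 (1 uM final) preincubated with compound 15 min at room temperature, then FITC-labelled alphaIIb peptide (100 nM final) added. After 15 min at room temperature, polarization read at Ex 480/Em 540.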
On the % scale 0 is the no-effect control and ±100 the full control effect.

**Q.** How did the “activity change, negative = inhibition” value turn out when `Cc1cc(C)n2ncc(C(=O)Nc3cccc(C(F)(F)F)c3)c2n1` was run?
**A.** -1.6% (inactive)

**Q.** `Cc1ccc(CNc2nc(-c3ccccc3C(F)(F)F)nc3ccccc23)cc1` was tested. Which “activity change, negative = inhibition” value did it give?
**A.** 2.08% (inactive)

**Q.** How did the “activity change, negative = inhibition” value turn out when `COc1ccnc(NC(=S)N2CCN(c3ccc4ccccc4n3)CC2)c1` was run?
**A.** -10.9% (inactive)

**Q.** `Cc1ccc(NS(=O)(=O)c2cc3c(cc2N2CCCCC2)NC(=O)CC3)cc1C` was tested. Which “activity change, negative = inhibition” value did it give?
**A.** 6.62% (inactive)

**Q.** For `CC(C)(C)N[S+](=O)([O-])c1cccc(-c2nnc(SCc3ccc(C(=O)O)cc3)n2-c2ccc(F)cc2)c1`, which “activity change, negative = inhibition” value is on record?
**A.** 1.44% (inactive)

**Q.** With `O=C(CNC(=O)c1ccccc1)N[C@@H](C(=O)Nc1cc(C(F)(F)F)ccc1Cl)c1ccccc1` as the compound, how does the Potency read?
**A.** inactive

**Q.** How did the “activity change, negative = inhibition” value turn out when `COc1ccc(C2c3c(ncn(CCc4ccccc4)c3=N)Oc3ccc4ccccc4c32)cc1OC` (stereo not given) was run?
**A.** 5.53% (inactive)

**Q.** Which “activity change, negative = inhibition” value does the source give for `CC1(C)CC2CC(C)(CN2S(=O)(=O)c2ccc(C(=O)Nc3cccc(S(=O)(=O)N4CCOCC4)c3)cc2)C1` (stereo not given) here?
**A.** 8.98% (inactive)

**Q.** Which “activity change, negative = inhibition” value does the source give for `O=C(O)c1cccc(-c2noc(-c3ccccc3C(F)(F)F)n2)c1` here?
**A.** -2.68% (inactive)

**Q.** For `Cc1cccc(C[C@H](C(=O)O)N2C(=O)c3ccc(C(=O)O)cc3C2=O)c1`, which “activity change, negative = inhibition” value is on record?
**A.** 1.27% (inactive)

**Q.** For `CC(C)(C)OC(=O)Cc1nnc(C(C(=O)OCc2ccccc2)c2ccccc2)o1` (stereo not given), which “activity change, negative = inhibition” value is on record?
**A.** -3.06% (inactive)

**Q.** `COc1ccccc1C1N=C(Nc2nc3ccccc3o2)NC2=C1C(=O)CCC2` (stereo not given) was tested. Which “activity change, negative = inhibition” value did it give?
**A.** -18% (inactive)

**Q.** For `CCOC(=O)CC(=O)Nc1ncnc2c1C(c1ccccc1)c1c(ccc3ccccc13)O2` (stereo not given), which “activity change, negative = inhibition” value is on record?
**A.** 5.45% (inactive)

**Q.** With `CS(=O)(=O)c1ccc(C(=O)OCC(=O)N2CCN(Cc3ccccc3)CC2)cc1[N+](=O)[O-]` as the compound, how does the “activity change, negative = inhibition” value read?
**A.** -14.7% (inactive)

**Q.** Which “activity change, negative = inhibition” value does the source give for `O=c1c2ccccc2nc2sc(NCc3ccc(Oc4ccccc4)cc3)nn12` here?
**A.** 8.44% (inactive)

**Q.** `COc1cc(O)c(C(CC(=O)N2CCCC(C(C)C)C2)c2ccc3c(c2)OCO3)c(OC)c1` (stereo not given) was tested. Which “activity change, negative = inhibition” value did it give?
**A.** -0.858% [at 228 µM] (inactive)

**Q.** How did the “activity change, negative = inhibition” value turn out when `CC(=O)c1cc2c(s1)c1cnn(Cc3ccccc3F)c(=O)c1n2C` was run?
**A.** 2.22% (inactive)

**Q.** `N#Cc1nc(Nc2cc(F)cc(F)c2)c2ncn(CCCN3CCCC3)c2n1` was tested. Which “activity change, negative = inhibition” value did it give?
**A.** 5.67% (inactive)

**Q.** `CCOC(=O)c1cccc(NC(=O)Nc2nnc(-c3ccncc3)s2)c1` was tested. Which “activity change, negative = inhibition” value did it give?
**A.** 4.82% (inactive)

**Q.** For `COc1ccc(NC(=O)c2cnn3c(C)cc(C)nc23)cc1F`, which “activity change, negative = inhibition” value is on record?
**A.** 6.7% (inactive)

**Q.** With `CC(=O)Nc1sc2c(c1-c1ccc3c(c1)OCCO3)CCNC2` as the compound, how does the “activity change, negative = inhibition” value read?
**A.** 3.07% (inactive)

**Q.** How did the “activity change, negative = inhibition” value turn out when `CC(=O)Nc1ccc(-c2csc(N3CCC(C(N)=O)CC3)n2)cc1` was run?
**A.** -2.3% (inactive)

**Q.** With `Cc1cc(C)nc(NCc2ccc(O)c3ncccc23)c1` as the compound, how does the “activity change, negative = inhibition” value read?
**A.** 19.8% (inactive)

**Q.** With `CCOc1ccccc1-c1nnc2n1N=C(c1cc(OC)ccc1OC)CS2` as the compound, how does the “activity change, negative = inhibition” value read?
**A.** 2.98% (inactive)

**Q.** For `O=C1CCc2cc(S(=O)(=O)Nc3ccccc3F)ccc2N1`, which “activity change, negative = inhibition” value is on record?
**A.** -1.24% (inactive)

**Q.** Which “activity change, negative = inhibition” value does the source give for `O=c1c2ccccc2nc2sc(NCc3ccccc3)nn12` here?
**A.** 10.8% (inactive)

**Q.** For `NC(=O)C1CCN(c2ncc(-c3cccc(N4CCOCC4)c3)s2)CC1`, which “activity change, negative = inhibition” value is on record?
**A.** 0.601% (inactive)

**Q.** How did the “activity change, negative = inhibition” value turn out when `O=C(Nc1cccc(C(F)(F)F)c1)c1cccs1` was run?
**A.** 3.52% (inactive)

**Q.** For `CN1CCN(c2ccc(NC(=O)c3cccs3)cn2)CC1`, which “activity change, negative = inhibition” value is on record?
**A.** -14.8% (inactive)

**Q.** Which “activity change, negative = inhibition” value does the source give for `FC(F)(F)c1ccc(CSc2nc3ncc(Br)cc3[nH]2)cc1` here?
**A.** 5.35% (inactive)

**Q.** Which “activity change, negative = inhibition” value does the source give for `Cn1c2ccsc2c2ncn(Cc3ccccc3F)c(=O)c21` here?
**A.** 1.06% (inactive)

**Q.** `Cc1cc2c(s1)c1cnn(Cc3ccccc3F)c(=O)c1n2Cc1ccccc1F` was tested. Which “activity change, negative = inhibition” value did it give?
**A.** -2.56% (inactive)

**Q.** With `O=C1CCCC2=C1C1(CCCC1)N=C(Nc1nc3cc(Br)ccc3o1)N2` as the compound, how does the “activity change, negative = inhibition” value read?
**A.** 1.75% (inactive)

**Q.** Which “activity change, negative = inhibition” value does the source give for `Clc1ccccc1-c1ccc2ncnc(NCc3cccs3)c2c1` here?
**A.** 1.1% (inactive)

**Q.** `CSc1ccc(-c2cnc(N3CCC(C(N)=O)CC3)s2)cc1` was tested. Which “activity change, negative = inhibition” value did it give?
**A.** 1.58% (inactive)

**Q.** How did the “activity change, negative = inhibition” value turn out when `Cc1noc(C)c1-c1cccc(-c2nn3c(=O)cc(N4CCNCC4)nc3s2)c1` was run?
**A.** -3.2% (inactive)

**Q.** For `CCOc1ccccc1-c1nnc2n1N=C(c1ccccc1OC)CS2`, which “activity change, negative = inhibition” value is on record?
**A.** 1.6% (inactive)

**Q.** Which “activity change, negative = inhibition” value does the source give for `Oc1cccc2cc(-c3ccccc3)cnc12` here?
**A.** -6.33% (inactive)

**Q.** For `O=S(=O)(c1ccc2c(c1)OCCO2)N1CCN(S(=O)(=O)c2cc(F)c(Br)cc2F)CC1`, which “activity change, negative = inhibition” value is on record?
**A.** 1.56% (inactive)

**Q.** `Fc1ccc(Nc2nc(-c3ccnc(C(F)(F)F)c3)nc3ccccc23)cc1F` was tested. Which “activity change, negative = inhibition” value did it give?
**A.** 0.738% (inactive)
